Drawing on PubChem BioAssay AID1903 (Southern Research Specialized Biocontainment Screening …, 2009), this text covers inhibition for 96 molecules.

Several values for one entry are separate records, joined by “and”; a condition that tells them apart may be missing. Equal entries are not always repeated. In all, about 310,000 compounds went through this assay and about 1,200 (0.39%) were called active. These entries were drawn from the full list. Measured potencies and affinities stand elsewhere. Unmarked numbers belong to inactive results. No rule for the calls is given here.

Sequence of Large T antigen (Simian virus 40) (P03070 whole entry, looked up): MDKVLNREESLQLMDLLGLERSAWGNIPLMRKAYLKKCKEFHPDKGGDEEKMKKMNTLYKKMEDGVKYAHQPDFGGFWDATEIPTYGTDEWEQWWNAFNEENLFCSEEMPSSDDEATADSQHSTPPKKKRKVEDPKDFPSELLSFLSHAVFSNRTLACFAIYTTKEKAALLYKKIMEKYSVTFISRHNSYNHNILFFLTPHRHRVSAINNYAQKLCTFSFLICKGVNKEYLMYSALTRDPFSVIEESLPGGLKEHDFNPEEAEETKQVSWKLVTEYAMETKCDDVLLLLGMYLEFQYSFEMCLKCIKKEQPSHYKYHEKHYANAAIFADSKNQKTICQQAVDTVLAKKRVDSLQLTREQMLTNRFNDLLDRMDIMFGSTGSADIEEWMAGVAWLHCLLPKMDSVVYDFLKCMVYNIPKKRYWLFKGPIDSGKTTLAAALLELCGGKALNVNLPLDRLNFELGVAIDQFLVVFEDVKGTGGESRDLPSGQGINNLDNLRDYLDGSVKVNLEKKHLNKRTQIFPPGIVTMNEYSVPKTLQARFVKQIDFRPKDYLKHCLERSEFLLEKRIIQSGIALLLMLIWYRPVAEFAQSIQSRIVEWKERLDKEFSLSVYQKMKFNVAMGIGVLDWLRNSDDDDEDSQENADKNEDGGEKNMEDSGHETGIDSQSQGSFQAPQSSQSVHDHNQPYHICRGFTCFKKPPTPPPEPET

This experiment addresses Large T antigen (Simian virus 40) (UniProt P03070). Briefly: SV40 large T antigen inhibitors, biochemical (AID 1903). As to conditions: SV40 large T antigen ATPase/helicase inhibition assay; at 20 µM; hits give high values.
In the case of `COc1ccc(-c2c(C#N)c(N)n(N)c(=O)c2C#N)cc1Cl`, the inhibition was 3.3%. The result for `CN(C)c1ccc(/C=c2\sc3n(c2=O)CCCN=3)cc1` reads 7.47%. `O=C1/C(=C/c2ccncc2)N=C2CCCCCN12`: the inhibition is 18.3%. The result for `COc1cccc(/C=C2\N=C3CCCCCN3C2=O)c1` reads 13.8%; that for `COc1ccc(/C=C2\N=C3CCCCCN3C2=O)cc1`, 3.96%. The result for `COc1ccc(/C=C2/N=C3CCCCCN3C2=O)cc1OC` reads 6.08%; that for `COc1ccc(/C=C2/N=C3CCCCCN3C2=O)cc1`, 4.2%.

Consider `O=c1/c(=C/c2ccc(O)cc2)sc2n1CCCN=2`, for which the inhibition is 29.1%. In the case of `COc1ccc(/C=C2\N=C3CCCCCN3C2=O)cc1OC`, the inhibition is 13.5%.

For `CCC1Sc2ccc(S(=O)(=O)N3CCN(c4ccccc4)CC3)cc2NC1=O` (stereo unspecified), the inhibition is -0.58%. Turning to `O=C1C(=O)N(CCS(=O)(=O)c2ccccc2)c2ccc(F)cc21`, the inhibition was 3.86%. Next, `CN1CC(=O)N(CC(=O)Nc2cccc(S(=O)(=O)N3CCOCC3)c2)C1=O`: 4.06%. Next, `CCCc1nnc(NC(=O)C(=O)NCCN(CC)CC)s1`: 0.4%.

Turning to `COCCCNC(=O)COc1ccc(-c2nccc(-c3ccccn3)n2)cc1`, the inhibition was 4.04%. As to `C=CCn1c(SCC(=O)N2CCCC2)nc2c([nH]c3ccccc32)c1=O`, the inhibition is 5.61%. Turning to `CCCCn1c(SC(C)C(=O)c2ccc(OC)cc2)nc2cc(S(N)(=O)=O)ccc21` (stereo unspecified), the inhibition is 17.9%. Next, `COc1cc(OC)c(C(=O)N/N=C/c2ccoc2)cc1OC`: 13.6%. Next, `O=[N+]([O-])c1ccccc1CNCCCCO`: 0.09%; `O=C(NCCC1=CCCCC1)c1ccc(Cl)c(S(=O)(=O)Nc2ccccc2)c1`: -7.13%; `Cc1ccc(C)c(NC(=O)CN(C)C(=O)c2nn(C)c(=O)c3ccccc23)c1`: 6.79%. `Nc1c(Cl)ncnc1N/N=C/c1cccc(O)c1`: the inhibition was 28.2%. The result for `COc1ccc(/C=N/Nc2ncnc(Cl)c2N)cc1OC` reads 19%; that for `CCOc1ccc(/C=N/Nc2nc(N3CCCC3)nc(N3CCCC3)n2)cc1OC`, -0.04%. Next, `COc1ccc(/C=N/Nc2nc(Nc3ccccc3)nc(N3CCCCC3)n2)cc1OC`: -16.1%. Turning to `COc1ccc(/C=N/Nc2nc(N3CCCC3)nc(N3CCCC3)n2)cc1`, the inhibition was -2.38%.

As for `CCOc1cc(/C=N/Nc2nncc(-c3ccccc3)n2)ccc1O`, the inhibition is 8.31%. Next, `COc1ccc(/C=N/Nc2nc(N3CCCCC3)nc(N3CCCCC3)n2)cc1[N+](=O)[O-]`: 4.11%; `CCOc1cc(/C=N/Nc2nnc(C)n2N)ccc1O`: 24.2%.

Take `O=c1c(Cl)c(Nc2cccc(Cl)c2)cnn1-c1nc2ccccc2s1`: the inhibition was -0.81%. The result for `COCCCNC(=O)C(C)N1c2cccc3cccc(c23)S1(=O)=O` (stereo unspecified) reads 3.72%; that for `CCOC(=O)c1sc(=S)n(-c2ccc(OC)cc2)c1N`, 15.3%; that for `Cc1ccc(CN2CCN(CC(=O)NCCCN3CCN(c4ccc(F)cc4)CC3)C2=O)cc1`, 3.02%. Next, `CCN1CCCC1CNC(=O)c1ccccc1Cl` (stereo unspecified): -13.2%.

Consider `COc1cccc(NC(=O)Cn2cnc3c(oc4nc5c(cc43)CCCC5)c2=O)c1`, for which the inhibition is 4.45%. Consider `CCNc1nc(NCC)nc(N/N=C/c2cc(OC)c(OC)c(OC)c2)n1`, for which the inhibition is 9.56%. As to `CCNc1nc(NCC)nc(N/N=C/c2ccc(O)c(O)c2)n1`, the inhibition is 6.9%. The result for `[C-]#[N+][C@H](O[C@@H]1O[C@H](CO)[C@@H](O)[C@H](O)[C@H]1O)c1ccccc1` reads 13.8%. The result for `OCc1ccccc1O[C@@H]1O[C@H](CO)[C@@H](O)[C@H](O)[C@H]1O` reads 10.5%; that for `C/C(=C1/SC(N2CCOCC2)=NC1=O)c1ccc(Br)cc1`, -0.65%; that for `CC1CCCCC1NC(=O)C1CCN(S(=O)(=O)c2cccc3nonc23)CC1` (stereo unspecified), 6.27%. Turning to `CC1C(=O)NN=C1C(=O)N/N=C/c1cccs1` (stereo unspecified), the inhibition is 30%. Turning to `COc1ccc(OC)c(/C=N/NC(=O)CC2C(=O)NN=C2C)c1` (stereo unspecified), the inhibition was 8.18%. Next, `COc1cc(OC)c(OC)cc1/C=N/NC(=O)CC1C(=O)NN=C1C` (stereo unspecified): 8.13%; `COc1ccc(/C=N\NC(=O)C2=NNC(=O)C2C)cc1` (stereo unspecified): 21.2%. Next, `CCCCC(CCCCl)C(=O)Nc1ccccc1` (stereo unspecified): 0.43%; `CCN1CCCC1CNC(=O)COc1cc(=O)n(C)c2ccccc12` (stereo unspecified): -0.09%. The result for `CC(=O)C[C@H]1c2ccccc2S(=O)(=O)N1C1CCCC1` reads 3.17%.

With `CC(C)CCN1CCN(Cc2cccc3cccnc23)CC1CCO` (stereo unspecified), the inhibition is -6.36%.

For the molecule `CCN1CCN(C(=O)c2ccc(OCC(=O)Nc3ccc(F)cc3)c(OC)c2)CC1`, the inhibition was 4.11%. The result for `O=C1c2ccccc2CN1c1ccccc1` reads 5.42%. The result for `COc1ccc(N2Cc3ccccc3C2=O)cc1` reads 2.48%. The result for `CCN(Cc1ccccc1)S(=O)(=O)c1ccc(OC)c2ncccc12` reads 11.3%; that for `COc1cc(-c2noc(CCC(=O)NC3CCCCC3)n2)cc(OC)c1OC`, 25.3%. In the case of `COc1ccc(C(=O)c2ccc(OC)c(N)c2)cc1N`, the inhibition is 8.57%. Consider `CN(C)c1ccc(Cl)cc1N`, for which the inhibition was 1.86%. The result for `O=C(CCS(=O)(=O)c1ccc(F)cc1)N1CCN(c2ccccc2)CC1` reads 18.3%; that for `CC(=C/c1ccc(C(C)C)cc1)/C=N/NC(=O)Cn1nc(C)cc1C`, 2.16%.

For `Nc1nc(-c2cccs2)c(CC(=O)O)s1`, the inhibition was 23.1%. The result for `CC(=O)Nc1sc(NC(=O)c2ccccc2)nc1-c1cccs1` reads 6.41%; that for `O=[N+]([O-])c1cccc(C2(O)COc3ccccc3O2)c1` (stereo unspecified), 6.64%; that for `CCn1c(COc2ccccc2)nnc1SCC(=O)NC1CCCCC1`, 8.87%.

As for `CCOC(=O)C1CCN(Cc2cc(=O)n3c(-c4ccccc4)csc3n2)CC1`, the inhibition was 2.57%. In the case of `O=c1cc(CN2CCN(c3ccccc3)CC2)nc2scc(-c3ccccc3)n12`, the inhibition is 3.32%.

`Cc1ccc(N(C(=O)CNC(=O)c2ccco2)C(C(=O)NCC2CCCO2)c2ccccc2)c(C)c1` (stereo unspecified): the inhibition was 18.4%. The result for `CCN(CC)S(=O)(=O)c1ccc(Nc2nc3ccccc3n3nnnc23)cc1` reads -2.08%; that for `N#CC1=C(S)N(c2ccccc2)C(c2ccc(-c3cccc(Cl)c3)o2)NC1=O` (stereo unspecified), 34.4%; that for `N#CC1=C(S)N(c2ccccc2)C(c2ccc(-c3cc(Cl)ccc3Cl)o2)NC1=O` (stereo unspecified), 33.3%. Next, `Cc1cccc(N(CC(=O)N2CCCC2)S(C)(=O)=O)c1`: 7.43%; `CSc1ccccc1NC(=O)CN(C)Cc1cccc(Cl)c1`: 8.82%. For the molecule `COc1ccc(C(=O)/C=C(\C)Nc2ccc3c(c2)OCO3)cc1`, the inhibition is 5.13%. Next, `COc1ccc(N/C(C)=C/C(=O)c2ccccc2)cc1`: 9.38%; `CCCc1nc(C(C)(C)O)c(C(=O)O)n1Cc1ccc(-c2ccccc2-c2nn[nH]n2)cc1`: -1.62% and 6.85%; `Cc1c(/C=N/NC(=O)c2cccs2)c2ccccc2n1Cc1ccccc1Cl`: 14.4%. The result for `CN(Cc1ccccc1F)C(=O)c1sccc1-c1ccccc1` reads 20%; that for `CCOC(=O)Cc1csc(NC(=O)NC2(C(F)(F)F)Oc3ccccc3O2)n1`, 31.1%; that for `CC(C)CNC(=O)NC1(C(F)(F)F)Oc2ccccc2O1`, 3.66%. The result for `O=C(Nc1ccc2c(c1)CCCN2C(=O)c1cccs1)c1c(F)cccc1Cl` reads 13.1%.

In the case of `CCC(=S)/C=C1\Sc2ccc3ccccc3c2N1CCCS(=O)(=O)O`, the inhibition is 18.3%. In the case of `Cc1c2ccccc2cc[n+]1CCCS(=O)(=O)[O-]`, the inhibition is 7.97%. The result for `COC(=O)[C@@H](NC(=O)NCc1ccccc1F)C(C)C` reads -2.59%. Next, `COc1ccc(C(=O)N2CCN(S(=O)(=O)c3cc(Cl)ccc3OC)CC2)cc1`: 5.04%; `Cc1nn(C)c(C)c1NC(=O)CSc1nc(-c2ccccc2Cl)nc2c1cnn2-c1ccccc1`: 8.57%.

Consider `COc1cc(/C=N/NC(=O)/C(=C/c2ccccc2)CCO)ccc1O`, for which the inhibition is 29.2%.

Regarding `COc1ccc(/C=N/NC(=O)/C(=C/c2ccccc2)CCO)cc1`, the inhibition is 2.79%.

In the case of `O=C(COc1ccc(N2CC(C(=O)O)CC2=O)cc1)Nc1cccc(C(F)(F)F)c1` (stereo unspecified), the inhibition is -0.75%. The result for `COc1cc(/C=N\NC(=O)CNC(=O)C(c2ccccc2)c2ccccc2)ccc1O` reads 33.5%. For the molecule `COc1ccc(/C=N/NC(=O)CNc2n[nH]c(=O)[nH]c2=O)cc1OC`, the inhibition was 0.71%. Next, `COc1ccc(/C=N/NC(=O)CCc2n[nH]c(=O)[nH]c2=O)cc1OC`: 9.55%; `CCOc1cc(/C=N/NC(=O)COc2nc(C)cc(COC)c2C#N)ccc1O`: 25.5%. Next, `CCOc1cc(/C=N/NC(=O)C(=O)N2CCCC2)ccc1O`: 29.3%. For the molecule `COc1ccc(/C=N/NC(=O)CCc2ccccc2)cc1O`, the inhibition was 29.5%. Next, `Cc1cccc(N2CCN(S(=O)(=O)c3ccc4c(c3)CC(C)N4C(=O)C3CC3)CC2)c1C` (stereo unspecified): 4.4%. The result for `Cc1cc(OCC(=O)NC2CC2)c2c(C)c(C)c(=O)oc2c1` reads 20.6%.

For the molecule `O=C(CN1CCOCC1)Nc1cccc(C(F)(F)F)c1`, the inhibition was 16.1%. Next, `COc1cc(Cl)c(C)cc1NC(=O)CCCn1c(=O)oc2ccccc21`: 4.1%; `O=C(CN1CCOCC1)NNC(=S)Nc1ccccc1`: 4.41%.
